Most compounds without a hit are left out; they make up all but 10% or so of the library.
G9a inh = blocks human histone lysine methyltransferase G9a. Q96KQ7. G9a H3K9 monomethylation, AlphaScreen, 2 h. Potency, µM (top dose mostly 102 µM), inactives show at the top dose activity, negative = inhibition, hits mostly inhibitors. 8.8% of 350,000 active. AID 504332; further: on the % scale 0 is the no-effect control and ±100 the full control effect; nearly all actives have a fitted effect of over 75% in size
Target sequence (Q96KQ7 913-1193 limits assumed): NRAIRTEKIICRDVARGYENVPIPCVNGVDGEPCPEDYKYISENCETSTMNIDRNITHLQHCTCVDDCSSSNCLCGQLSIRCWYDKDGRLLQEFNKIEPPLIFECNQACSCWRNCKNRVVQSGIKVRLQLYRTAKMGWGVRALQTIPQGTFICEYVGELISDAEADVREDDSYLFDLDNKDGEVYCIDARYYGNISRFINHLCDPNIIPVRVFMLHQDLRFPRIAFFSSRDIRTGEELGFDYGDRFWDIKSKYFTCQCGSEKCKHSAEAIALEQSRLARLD
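Quantitative HTS format: methyltransferase activity on a biotin-tagged H3K9 peptide is measured by AlphaScreen, using a rabbit anti-monomethyl-H3K9 antibody with streptavidin donor and anti-IgG acceptor beads. Final levels are 20 nM enzyme, 500 nM peptide, 20 uM SAM; 2 h RT.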
BAZ2B block = inhibitors of human BAZ2B bromodomain; AlphaScreen BAZ2B-H3K14Ac peptide displacement; Potency, µM (highest dose often 114 µM), inactives show at the highest dose activity change, negative = inhibition, hits mostly inhibitors; 4.4% of 360,000 active; AID 504333; further: on the % scale 0 is the no-effect control and ±100 the full control effect; nearly all actives have a fitted effect of over 60% in size
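Compounds, titrated to a top concentration of 110 uM, were incubated 30 min at room temperature with preformed BAZ2B/acetyl-K14 H3 peptide complex (50 nM each). Proximity signal was measured by AlphaScreen after 20 min with beads.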
GLS inh = glutaminase GLS (human) inhibition. O94925. GLS enzymatic activity, qHTS titration. Potency, µM (top dose mostly 45.5 µM), without a hit: at the highest dose activity change, negative = inhibition, hits mostly inhibitors. 0.21% of 410,000 active; further: on the % scale 0 is the no-effect control and ±100 the full control effect
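Compounds were pin-transferred onto hKGA, after which L-glutamine (1 mM solution) and a detection mix of glutamate oxidase, HRP and Amplex Red were added. Initial and 30 min RT fluorescence reads were collected.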
JMJD2A Tudor inh = inhibitors of human JMJD2A Tudor domain; O75164; AlphaScreen JMJD2A-Tudor / H3K4me3 peptide binding; Potency, µM (titrated, usually from 114 µM), for inactives: top-dose activity change, negative = inhibition, most hits filed as inhibitors; 4.4% of 390,000 active; AID 504339; further: on the % scale 0 is the no-effect control and ±100 the full control effect; nearly all actives have a fitted effect of over 50% in size
HP1b binding inh = blocks HP1-beta chromodomain binding to methylated histone tails. P83916. 0.56% of 390,000 active. Potency, µM (doses to about 114 µM), for the others: top-dose activity change, negative = inhibition, actives largely listed as inhibitors. AlphaScreen HP1-beta / biotin-H3K9me3 peptide binding; further: nearly all actives have a fitted effect of over 70% in size
Target sequence (P83916 whole entry, looked up): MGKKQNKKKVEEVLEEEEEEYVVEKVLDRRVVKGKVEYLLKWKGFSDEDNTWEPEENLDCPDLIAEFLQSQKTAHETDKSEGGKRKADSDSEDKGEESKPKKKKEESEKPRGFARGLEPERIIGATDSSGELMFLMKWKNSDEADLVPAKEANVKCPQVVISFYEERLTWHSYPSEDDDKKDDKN
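HP1-beta protein (50 nM final) preincubated 30 min at room temperature with biotinylated H3(1-18)K9me3 peptide (50 nM) in PBS pH 7.4, 0.01% Tween-20, then compound added for 30 min. AlphaScreen streptavidin donor/nickel chelate acceptor beads (10 ug/mL final), 30 min dark, luminescence read.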
Numbers without * were called inactive; ? = inconclusive; . = no result shown; ! = a repeat was not active; [ ] = dose if it differs, or a comment. The call rests on the fitted dose curve; in most records, active means well fitted curve in the direction sought with a large enough effect; inconclusive means small, poorly fitted or top-dose-only effect, or another doubt; inactive means no such curve, though single readings can be large; an effect the other way counts as inactive or inconclusive. Potency means the concentration at half of the fitted maximal effect.

SMILES	G9a inh	BAZ2B block	GLS inh	JMJD2A Tudor inh	HP1b binding inh
O=[N+]([O-])c1ccc(N/N=C/c2ccccc2)c(F)c1	18.1%[59 µM]	8.8%	1.0%	-5.0%	38.4%
O=C(NCC1CCCO1)C1CCCN1C(=O)NC1CCCCC1 (centres undefined)	15.0%	4.7%	-0.4%	-15.1%	19.2%
CCCCC[C@H](CC(=O)NO)C(=O)N[C@H](C(=O)N1CCC[C@H]1CO)C(C)C	9.47µM*!	.	.	.	.
Cc1ccc(C)c(C(=O)OCC(=O)Nc2cccc(S(=O)(=O)N3CCCCC3)c2)c1	-15.2%[59 µM]	3.7%	2.5%	-19.3%	29.5%
CCOC(=O)c1c(CSc2cccs2)n(C)c2cc(Br)c(O)c(CN(C)C)c12	.	39.8µM*	-10.3%	63.1µM*	?
C=CCNC(=O)COc1cc(C)cc(C)c1C	?	79.4µM*	1.6%	-14.1%	38.6%
CC(=O)NC(c1ccc(F)c(F)c1)c1nc(-c2cc3ccccc3o2)cs1 (centres undefined)	.	.	1.9%	.	.
CCCCOC(=O)Sc1nc2ccccc2o1	25.1µM*	24.6%	4.1%	10.5%	19.0%
O=C(Cc1csc(-c2ccccc2)n1)NCc1ccc(F)cc1	44.7µM*	6.1%	-16.3%	5.9%	36.1%
CC(C)Cc1nc2ccc(N)cc2[nH]1	?	-35.2%	?	22.4µM*	19.2%
Cn1c(N)c(C(=O)COC(=O)c2cncc(Br)c2)c(=O)n(C)c1=O	50.1µM*	-24.2%	20.2%	-24.4%	28.0%
N/C(=N\OC(=O)COc1ccccc1)c1ccccn1	11.2µM*	-18.7%	15.8%	-1.0%	25.2%
O=C(c1ccc(Sc2cccc(Cl)c2)c([N+](=O)[O-])c1)N1CCN(c2ccccn2)CC1	15.8µM*	?	1.4%	?	?
CC1(C)CC(=O)C(N=Nc2ccc(Br)cc2)=C(O)C1	-27.0%	-28.3%	4.5%	-9.6%	-2.6%
CCN1C(=O)[C@H]2[C@@H](c3ccc(C(F)(F)F)cc3)N[C@]3(CCCN(Cc4ccco4)C3=O)[C@H]2C1=O	.	.	-2.3%	.	.
O=C1C2=C(C(=O)c3ccccc31)C1O[C@](CCCCN3C(=O)c4ccccc4C3=O)(Cc3c1ccc1ccccc31)O2	-28.1%[2.33 µM]	?	.	.	.
CCC(=O)C1=C(c2cccc([N+](=O)[O-])c2)N(C(=O)CC)n2c(nnc2-c2ccccc2)S1	11.3%[59 µM]	1.3%	9.6%	-5.5%	43.0%
Cn1cc(C(=O)NS(=O)(=O)Nc2ccc(Br)cc2)c2ccccc21	-13.3%	-37.3%	-3.9%	-3.6%	48.9%
CN1C(=O)/C(=C/c2ccccc2OCc2ccccc2)NC1=S	?	?	3.3%	-22.5%	5.4%
O=C1CC(/C=C/c2ccncc2)=Nc2ccccc2N1	39.8µM*	-20.2%	1.5%	-12.4%	36.9%
CC(C)C[C@H](NC(=O)c1nc[nH]c1C(=O)NCCCCCN)C(=O)OCc1ccccc1	.	.	1.9%	79.4µM*	12.6%
COc1cc(/C=C/C(=O)O)cc(OC)c1O	.	.	54.1%	-5.0%	20.6%
Cc1ccc(C(=O)CN2CCN(c3ccccn3)CC2)c(C)c1	39.8µM*	-14.6%	0.6%	-18.8%	36.0%
Nc1ccc(C(=O)OCC(=O)N2c3ccccc3Sc3ccccc32)cc1[N+](=O)[O-]	-21.6%[59 µM]	-37.6%	5.3%	?	-12.2%
O=C(CN1CCC2(CC1)OCCO2)c1ccc2cc[nH]c2c1	?	10.9%	-1.0%	-8.2%	9.7%
SMILES	G9a inh	BAZ2B block	GLS inh	JMJD2A Tudor inh	HP1b binding inh
COc1ccc(CNC(=O)CSc2nnc(-c3ccc(NC(C)=O)cc3)n2C)cc1	10.8%[59 µM]	-35.9%	2.7%	5.1%	31.0%
CCOC(=O)C1CCN(Cc2cc(C(C)C)c(O)c(C(C)C)c2)CC1	-37.3%	-21.6%	?	-13.0%	19.7%
Cc1ccc(N2CCN(C(=O)CCc3c(C)nc4ncnn4c3C)CC2)c(C)c1	-15.8%[59 µM]	-14.0%	2.8%	-12.1%	23.6%
CCn1nc(C)c(CN2CCC(n3nccc3NC(=O)Cc3ccccc3)CC2)c1C	-18.9%	-4.9%	7.3%	-12.4%	8.8%
CC1CCN(C(=O)Cn2cc(SCc3ccccc3)c3ccccc32)CC1	3.8%[59 µM]	1.4%	5.0%	3.7%	48.2%
O=C(CN1CCN(c2ccccc2)CC1)c1ccc2cc[nH]c2c1	11.2µM*	13.9%	9.5%	-12.5%	28.1%
Cc1cc(-c2c(C)[nH]n(-c3ccc(Cl)cc3)c2=O)n[nH]1	1.4%	28.2µM*	3.0%	?	7.6%
CC(C)(C)NC(=O)CSc1nnc(-c2ccncc2)n1Cc1ccccc1	-24.6%[12.7 µM]	-18.5%	2.4%	0.0%	24.4%
CN(CC(=O)Nc1ccccc1C(F)(F)F)Cc1c(O)ccc2ccccc12	7.94µM*	?	?	79.4µM*	-29.7%
COc1cc2[nH]c(=S)nc(NCc3ccc(Cl)cc3)c2cc1OC	-28.0%[2.33 µM]	-20.8%	-0.9%	-21.0%	76.1%
COc1cccc(CCNS(=O)(=O)CCNC(=O)c2cccc(OC)c2)c1	-32.5%	9.1%	-3.8%	-9.5%	33.9%
COc1cccc(OCc2nc(-c3cccc([N+](=O)[O-])c3)no2)c1	9.7%[59 µM]	-19.4%	0.0%	-21.7%	4.9%
Cc1ccccc1OCCCC(=O)Nc1ccc(N2CCOCC2)cc1	44.7µM*	0.6%	31.4%	-21.5%	9.1%
FC(F)(F)c1ccc(Cl)c(-n2c(-c3cc(-c4ccco4)[nH]n3)n[nH]c2=S)c1	15.8µM*	-38.3%	8.9%	-30.2%	11.1%
COc1cc(NC(=O)CCNS(=O)(=O)c2ccc3c(c2)CCN3C(=O)C2CC2)cc(OC)c1	10.5%[59 µM]	-0.3%	-4.4%	1.3%	27.0%[57 µM]
CC1(C)CC(=O)C(N=Nc2cccc([N+](=O)[O-])c2)=C(O)C1	50.1µM*	?	5.7%	?	-20.9%
Cc1ccc(CCC(=O)NCc2ccccc2)o1	79.4µM*	-4.9%	-5.7%	-20.5%	31.5%

Bioassay records from PubChem.
